Measurements taken from PubChem BioAssay AID624125 (The Scripps Research Institute Molecular Screening Center, 2012).
Out of some 360,000 compounds screened, about 2,600 (0.72%) were called active. This excerpt belongs to a sample that is enriched for actives. A number with no mark means an inactive call.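 Rule for the calls: active = inhibition above its plate's cutoff, the mean inhibition of sample wells plus 3 SD (cut at about 27% in these data); inactive = the rest.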

target: Muscarinic acetylcholine receptor M4 (Homo sapiens) (UniProt P08173); test: human M4 muscarinic receptor antagonists, primary screen, CHO cells, Fluo-8 calcium fluorescence (AID 624125); conditions: CHO-hM4 cells, ACh EC80, Fluo-8 calcium fluorescence; at 3 µM; hits give high values;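 note: 0% = acetylcholine EC80 with DMSO and 100% = DMSO without agonist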
Sequence (P08173 whole entry, looked up): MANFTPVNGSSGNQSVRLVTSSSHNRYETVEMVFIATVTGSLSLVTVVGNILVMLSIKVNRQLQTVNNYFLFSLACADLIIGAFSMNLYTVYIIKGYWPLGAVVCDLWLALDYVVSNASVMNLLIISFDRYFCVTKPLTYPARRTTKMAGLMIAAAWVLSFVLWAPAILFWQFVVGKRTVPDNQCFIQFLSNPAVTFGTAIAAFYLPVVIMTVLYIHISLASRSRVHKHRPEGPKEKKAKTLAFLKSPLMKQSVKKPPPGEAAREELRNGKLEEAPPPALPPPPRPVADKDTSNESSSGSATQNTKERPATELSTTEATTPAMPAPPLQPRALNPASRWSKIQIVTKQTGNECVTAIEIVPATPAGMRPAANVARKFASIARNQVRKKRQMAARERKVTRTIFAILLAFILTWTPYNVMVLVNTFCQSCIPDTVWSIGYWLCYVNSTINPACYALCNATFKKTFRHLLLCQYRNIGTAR

SMILES	inhibition
CS(=O)(=O)N(Cc1ccc(Cl)cc1)c1ccc(C(=O)NCCSCc2ccco2)cc1	13.9%
Cc1ccc2[nH]cc(CCCN3C(=O)c4ccccc4C3=O)c2c1	-6.81%
O=CNc1cc(-c2ccc(C(=O)N3CCOCC3)cc2)cn2c(-c3ccc(F)cc3)cnc12	0.14%
COc1ccc([C@H]2C[C@@H](n3cc(COC(=O)c4ccccc4)nn3)[C@H](O)CN2C(=O)c2cccs2)cc1	-7.8%
CN(C)C1=NC[C@H](Cc2ccccc2)N1CCc1ccc(F)cc1	-0.99%
Cc1cccc(CS(=O)(=O)c2ncc(Cl)c(C(=O)Nc3ccc(F)cc3)n2)c1	33.5% (active)
N=c1c2c3c(sc2nc2n1CCCCC2)CCCC3	46.3% (active)
CCOC(=O)C1Nc2ccc(C(F)(F)F)cc2C2C=CCC12 (configuration not stated)	-1.13%
CC(=O)NC(C(=O)NCC(N)=O)C(C)C (configuration not stated)	-7.93%
Cc1sc2ncnc(N3CCC(C(=O)NNC(=O)c4ccc(F)cc4)CC3)c2c1C	-17.4%
Cc1c(C(=O)Nc2ccccc2)sc2nc3n(c(=O)c12)CCCCC3	-0.96%
COc1ccc(NS(=O)(=O)c2ccc(Oc3c(C#N)cccc3C#N)cc2)cc1	15%
CCC(Oc1ccccc1)C(=O)NCc1cccnc1 (configuration not stated)	-2.11%
C=CC[C@@H](CC(=O)N[C@@H](CO)Cc1ccccc1)C(=O)NCCOC(=O)[C@@H](CC=C)CC(=O)OC(C)(C)C	-5.01%
COC(=O)[C@@H](NC(=O)Nc1cc(Cl)ccc1C)C(C)C	8.25%
CN1C(=O)CC(N2CCN(c3ccccn3)CC2)C1=O (configuration not stated)	2.5%
COc1cc2c(cc1OC)C(c1cccc([N+](=O)[O-])c1)=NCC2	-14.9%
Cc1ccc(S(=O)(=O)N2CCCC(C(=O)N3CCN(C)CC3)C2)cc1 (configuration not stated)	11.1%
CCCCN1C(N)=NC[C@@H]1CC1CCCCC1	-1.98%
O=C1NC(=O)C(c2ccc(Cl)cc2)N1 (configuration not stated)	-2.3%
CCOC(=O)c1nnn(-c2nonc2-n2cccc2)c1CN1CCC(C(=O)OCC)CC1	0.5%
Cc1c(C(=O)NC2CCCCC2)oc2ccccc12	-11.4%

SMILES	inhibition
O=C1c2ccccc2C(=O)N1CCC(c1ccccc1)c1ccco1 (configuration not stated)	35.6% (active)
Cc1ccc(C)c(N2CCN(C(=O)Cn3ncn4cccc4c3=O)CC2)c1	-6.41%
O=C(N[C@@H](Cc1ccccc1)C(=O)OCc1ccccc1)c1nc[nH]c1C(=O)N[C@@H](Cc1ccccc1)C(=O)OCc1ccccc1	2.96%
Cc1cc(CN(C)C(=O)c2cc(COc3ccc(C)c(C)c3)on2)n[nH]1	-2.16%
C=CCn1cc(Cl)cc(C(=O)Nc2ccccc2)c1=O	1.16%
COc1cc(/C=C2/SC(=S)N(Cc3ccccc3)C2=O)cc(OC)c1O	34.3% (active)
CCCCNCCS(=O)(=O)NCc1ccccc1	7.64%
Cc1cccc(C)c1NC(=O)c1ccc(CN2CCc3ccccc3C2)cc1	12.8%
CS(=O)(=O)c1ccc(C(=O)NNC(=O)c2cccs2)cc1	0.8%
CCCCN(CCCC)CCC(O)c1cc2c(Cl)cc(Cl)cc2c2cc(C(F)(F)F)ccc12 (configuration not stated)	-6.99%
COc1cc(NC(=S)NNC(=O)CC(C)C)c(OC)cc1Cl	-7.19%
CCN1CCN(c2ccc(S(=O)(=O)N3CCCCC3)cc2NC(=O)c2cccc(NC(C)=O)c2)CC1	-6.66%
O=C(/C=C(O)/C=C/c1ccc(O)cc1)/C=C/c1ccc(O)cc1	41.4% (active)
Cc1ccc(C(C)C)cc1OCCN1CCCC1	9.89%
O=C(CNS(=O)(=O)c1ccc(Br)s1)N1CCN(C(=O)c2ccco2)CC1	-1.1%
Cn1c(CCC(=O)Nc2ccccc2F)nnc1SCC(=O)Nc1ccccc1Cl	-10.1%
Cc1ccc2c(C)c(C(=O)N(C)Cc3ccncn3)oc2c1C	-3%
O=C(Cc1ccc(-n2c(=O)[nH]c3ccccc3c2=O)cc1)N1CCN(c2cccc(Cl)c2)CC1	-5%
CC(=O)c1ccc(N2CCN(C(=O)c3ccc4nc[nH]c4c3)CC2)cc1	4.68%
CCOC(=O)[C@H]1[C@H]2COc3cc(OC)ccc3[C@@H]2N2C(=O)CN(Cc3ccc(Cl)cc3)C(=O)[C@@]12C	2.23%
COc1ccc(NC(=O)N(C)C[C@H]2Oc3ccc(NC(=O)C4CC4)cc3C(=O)N([C@H](C)CO)C[C@@H]2C)cc1	-10%
CCCCCC(O)(CCN1CCCCC1)c1ccccc1 (configuration not stated)	98.9% (active)

SMILES	inhibition
CN1/C(=C\C=C2\N=C(c3ccc(F)cc3)OC2=O)C(C)(C)c2ccccc21	50.7% (active)
CCn1ccnc1CN(C)Cc1nc(-c2ccc3c(c2)OCO3)no1	1.6%
CC(C(=O)Nc1ccc(S(=O)(=O)N2CCCC2)cc1)N(C)Cc1ccc(F)cc1 (configuration not stated)	-3.14%
CC(=O)c1c(C)[nH]c(C(=O)COC(=O)c2cccc(S(=O)(=O)N(C)c3ccccc3)c2)c1C	54.5% (active)
CC(=O)N1CCCc2cc(S(=O)(=O)N3CCCC(C(=O)N4CCN(c5cccc(Cl)c5)CC4)C3)ccc21 (configuration not stated)	43.8% (active)
O=C(C1CCCO1)N1CCN(C(=S)Nc2cccc(Cl)c2)CC1 (configuration not stated)	0.97%
OCCC1CN(Cc2cccc(OC3CCCC3)c2)CCN1Cc1ccsc1 (configuration not stated)	2.69%
O=C(O)C(c1cccs1)C1(O)CCCCC1 (configuration not stated)	5.22%
CCC(Sc1nncn1C)C(=O)Nc1nnc(-c2ccc(Cl)cc2)s1 (configuration not stated)	-32.3%
COc1ccccc1C(CNC(=O)c1cccc(NS(=O)(=O)c2ccc(Br)cc2)c1)N(C)C (configuration not stated)	10.7%
Cn1c(=O)c2c(SCC(=O)NCC3CCCO3)nc(CC(C)(C)C)nc2n(C)c1=O (configuration not stated)	2.72%
O=C(C[C@H]1C/C=C\C[C@@H](NC(=O)OCC2c3ccccc3-c3ccccc32)C(=O)O[C@@H](c2ccccc2)CNC1=O)N[C@H](CO)Cc1ccccc1	-3.13%
COc1cc(CN2CCCC(C(=O)c3ccc(SC)cc3)C2)cc(Cl)c1O (configuration not stated)	-23.2%
COc1cccc2sc3cc(NCC[C@@H]4CCCN4C)ccc3c(=O)c12	-7.94%
CC1CCN(C(=O)c2ccc(S(=O)(=O)Cc3cc(F)ccc3F)c([N+](=O)[O-])c2)CC1	-7.53%
Cc1cc(S(=O)(=O)N2CCOCC2)ccc1OCC(=O)Nc1cccc(C(F)(F)F)c1	14.2%
CCN(CC)CCOC(=O)c1ccc(NC(=O)CNC(=O)c2ccccc2)cc1	-1.05%
CC(C)Nc1nnc(SC(C)C(=O)N(C)C2CCCCC2)s1 (configuration not stated)	3.18%
COc1ccc(NC(=O)N(C)C[C@@H]2OCc3cn(nn3)CCCC(=O)N([C@H](C)CO)C[C@H]2C)c(OC)c1	8.28%
Nc1cc2c(cc1Br)-c1ccc(F)cc1C2=O	-3.7%
CCNc1nc(Oc2ccc(C(=O)OC)cc2)nc(N2CCOCC2)n1	2.43%
CSc1nc2nc(-c3cccc(C(F)(F)F)c3)ccn2n1	-1.52%

SMILES	inhibition
CC1(c2cccc(Br)c2)NC(=O)N(CC(=O)NCCC2=CCCCC2)C1=O (configuration not stated)	-1.54%
COc1cc(C(=O)NCc2nnc(SCC(=O)Nc3nc4ccc(C)cc4s3)o2)cc(OC)c1OC	1.54%
CCN(CC)CCNCC(=O)Nc1ccc(Oc2ccccc2)cc1	-0.82%
CCCCOc1ccc(C(C)(O)CCN2CCOCC2)cc1 (configuration not stated)	3.58%
O=C(CNS(=O)(=O)c1ccc(Br)s1)NCc1ccc2c(c1)OCO2	1.5%
O=C1CCc2cc(S(=O)(=O)Nc3ccc(C(F)(F)F)cc3)cc3c2N1CC3	-14.8%
CCCC(C(=O)OCCN(CC)CC)(c1ccccc1)c1ccccc1	42.8% (active)
COc1ccc(NC(=O)/C(Cl)=C(/Cl)S(=O)Cc2ccc(C)cc2)cn1 (configuration not stated)	50.8% (active)
COc1ccc(-c2cn(-c3ccc(C)cc3)c(=O)n2CC(=O)Nc2ccc(OC)c(OC)c2)cc1	4.43%
CCN(CC)Cc1nc2sc(C)c(C)c2c(=O)[nH]1	34.7% (active)
CN(CC(=O)Nc1ccc(S(=O)(=O)N2CCCC2)cc1)Cc1ccc(Cl)c(Cl)c1	4.23%
COc1ccccc1OCc1nnc(SCC(N)=O)n1-c1ccccc1	-4.24%
COc1ccc(C(=O)N2CCCCC2c2cc(C(=O)Nc3ccccc3)no2)cc1 (configuration not stated)	-6.76%
CCc1cccc(NC(=O)COC(=O)c2cc(=O)c3ccccc3o2)c1	-0.31%
CN(C)CCOC(=O)C(c1ccccc1)C1(O)CCCC1 (configuration not stated)	98% (active)
COc1cccc(CC(=O)N2CCCC(CCC(=O)N3CCN(c4ccccn4)CC3)C2)c1 (configuration not stated)	-6.8%
COC(=O)c1ccc(CN2CCC(CO)(Cc3ccc(OC)cc3)CC2)cc1	31.7% (active)
C=CC1=C(C(=O)O)N2C(=O)[C@@H](NC(=O)/C(=N\OCC(=O)O)c3csc(N)n3)[C@H]2SC1	-25.2%
O=C(CSc1nc2ccccc2o1)N1c2ccccc2Sc2ccc(Cl)cc21	-3.42%
CCN(CC(=O)Nc1ccc(NC(C)=O)cc1)C(=O)C1CC(=O)N(Cc2ccc(C)cc2)C1 (configuration not stated)	-10%
O=C(CSc1ccc(-c2ccc(-n3cccn3)cc2)nn1)Nc1ccc([N+](=O)[O-])cc1	101% (active)
